# In PubChem BioAssay AID1159580 (chemical genetic matrix, 2015):
# “And” between values parts separate entries of the source, which are not always exact repeats. Identical values can stand only once. The whole screen tested about 5,500 compounds, of which about 2,000 (36%) were called active. Roughly 18% stayed inconclusive and do not appear here. No stated cut-off is given here; in the data, active means normalized growth mostly below about 0.91 (no sharp cut-off); inconclusive means no clear call, values can overlap the other calls; inactive means mostly above about 0.92. This is one part of the list.
# Test: chemical genetic growth profiling, strain panel (AID 1159580);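 further: tested at 20 µM; growth read once vehicle control cultures reached saturation at 30 °C; 1 = growth at the plate median or of vehicle wells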
# Details: S. cerevisiae deletion strains, growth OD
structure (smiles),measurement,setting,value
Cc1cccc(Nc2ccccc2C(=O)O)c1C,normalized growth,"locus YAL013W, strain DEP1, stronger effect = lower value",0.89 (active)
same,normalized growth,"locus YAL021C, strain ccr4, stronger effect = lower value",0.934 (inactive)
same,normalized growth,"locus YAL026C, strain drs2, stronger effect = lower value",0.929 (inactive)
same,normalized growth,"locus YAL030W, strain snc1, stronger effect = lower value",0.913 (active)
same,normalized growth,"locus YBL061C, strain skt5, stronger effect = lower value",0.924 (inactive)
same,normalized growth,"locus YBR009C, strain hhf1, stronger effect = lower value",0.951 (inactive)
same,normalized growth,"locus YBR021W, strain FUR4, stronger effect = lower value",0.853 (inactive)
same,normalized growth,"locus YBR023C, strain chs3, stronger effect = lower value",0.919 (inactive)
same,normalized growth,"locus YBR171W, strain sec66, stronger effect = lower value",0.843 (active)
same,normalized growth,"locus YBR229C, strain ROT2, stronger effect = lower value",0.912 (active)
same,normalized growth,"locus YBR231C, strain swc5, stronger effect = lower value",0.915 (inactive)
same,normalized growth,"locus YBR279W, strain paf1, stronger effect = lower value",0.921 (active)
same,normalized growth,"locus YCL011C, strain gbp2, stronger effect = lower value",0.922 (inactive)
same,normalized growth,"locus YCL016C, strain dcc1, stronger effect = lower value",0.913 (active)
same,normalized growth,"locus YCL029C, strain bik1, stronger effect = lower value",0.907 (active)
same,normalized growth,"locus YCL061C, strain MRC1, stronger effect = lower value",0.894 (active)
same,normalized growth,"locus YCL069W, strain vba3, stronger effect = lower value",0.912 (active)
same,normalized growth,"locus YCR088W, strain abp1, stronger effect = lower value",0.895 (active)
same,normalized growth,"locus YDL005C, strain med2, stronger effect = lower value",0.946 (inactive)
same,normalized growth,"locus YDL035C, strain GPR1, stronger effect = lower value",0.921 (inactive)
same,normalized growth,"locus YDL040C, strain nat1, stronger effect = lower value",0.92 (active)
same,normalized growth,"locus YDL074C, strain BRE1, stronger effect = lower value",0.898 (inactive)
same,normalized growth,"locus YDL101C, strain DUN1, stronger effect = lower value",0.994 (inactive)
same,normalized growth,"locus YDL134C, strain PPH21, stronger effect = lower value",0.904 (inactive)
same,normalized growth,"locus YDL185W, strain tfp1, stronger effect = lower value",0.984 (inactive)
same,normalized growth,"locus YDL192W, strain arf1, stronger effect = lower value",0.834 (active)
same,normalized growth,"locus YDR001C, strain nth1, stronger effect = lower value",0.893 (active)
same,normalized growth,"locus YDR069C, strain doa4, stronger effect = lower value",0.988 (inactive)
same,normalized growth,"locus YDR101C, strain arx1, stronger effect = lower value",0.885 (active)
same,normalized growth,"locus YDR137W, strain rgp1, stronger effect = lower value",0.739 (active)
same,normalized growth,"locus YDR150W, strain NUM1, stronger effect = lower value",0.894 (active)
same,normalized growth,"locus YDR159W, strain sac3, stronger effect = lower value",0.898 (inactive)
same,normalized growth,"locus YDR162C, strain NBP2, stronger effect = lower value",0.806 (active)
same,normalized growth,"locus YDR195W, strain ref2",1.08 (inactive)
same,normalized growth,"locus YDR297W, strain sur2, stronger effect = lower value",0.912 (active)
same,normalized growth,"locus YDR318W, strain mcm21, stronger effect = lower value",0.882 (active)
same,normalized growth,"locus YDR334W, strain swr1, stronger effect = lower value",0.908 (inactive)
same,normalized growth,"locus YDR335W, strain msn5, stronger effect = lower value",0.923 (inactive)
same,normalized growth,"locus YDR388W, stronger effect = lower value",0.869 (active)
same,normalized growth,"locus YDR392W, strain spt3, stronger effect = lower value",0.593 (active)
same,normalized growth,"locus YDR502C, strain sam2, stronger effect = lower value",0.864 (active)
same,normalized growth,"locus YEL003W, strain gim4, stronger effect = lower value",0.937 (inactive)
same,normalized growth,"locus YEL037C, strain rad23, stronger effect = lower value",0.909 (active)
same,normalized growth,"locus YEL061C, strain CIN8 (second series), stronger effect = lower value",0.887 (active)
same,normalized growth,"locus YEL061C, strain CIN8, stronger effect = lower value",0.904 (active)
same,normalized growth,"locus YER015W, strain faa2, stronger effect = lower value",0.936 (inactive)
same,normalized growth,"locus YER016W, strain bim1, stronger effect = lower value",0.918 (active)
same,normalized growth,"locus YER110C, stronger effect = lower value",0.859 (active)
same,normalized growth,"locus YER111C, strain swi4, stronger effect = lower value",0.907 (active)
same,normalized growth,"locus YER155C, strain BEM2 (second series), stronger effect = lower value",0.904 (inactive)
same,normalized growth,"locus YER155C, strain BEM2, stronger effect = lower value",0.868 (active)
same,normalized growth,"locus YER167W, strain BCK2, stronger effect = lower value",0.867 (active)
same,normalized growth,"locus YFR010W, strain ubp6, stronger effect = lower value",0.986 (inactive)
same,normalized growth,"locus YGL078C, strain dbp3, stronger effect = lower value",0.959 (inactive)
same,normalized growth,"locus YGL086W, strain mad1, stronger effect = lower value",0.884 (active)
same,normalized growth,"locus YGL167C, strain pmr1, stronger effect = lower value",0.851 (active)
same,normalized growth,"locus YGL173C, strain kem1, stronger effect = lower value",0.911 (inactive)
same,normalized growth,"locus YGL227W, strain vid30, stronger effect = lower value",0.917 (inactive)
same,normalized growth,"locus YGL240W, strain doc1, stronger effect = lower value",0.967 (inactive)
same,normalized growth,"locus YGL248W, strain PDE1, stronger effect = lower value",0.936 (inactive)
same,normalized growth,"locus YGL253W, strain hxk2, stronger effect = lower value",0.897 (active)
same,normalized growth,"locus YGR078C, strain PAC10, stronger effect = lower value",0.897 (inactive)
same,normalized growth,"locus YGR135W, strain pre9, stronger effect = lower value",0.858 (active)
same,normalized growth,"locus YGR229C, strain SMI1, stronger effect = lower value",0.729 (active)
same,normalized growth,"locus YGR252W, strain gcn5, stronger effect = lower value",0.854 (inactive)
same,normalized growth,"locus YHR013C, strain ard1, stronger effect = lower value",0.967 (inactive)
same,normalized growth,"locus YHR027C, strain rpn1, stronger effect = lower value",0.906 (active)
same,normalized growth,"locus YHR030C, strain SLT2, stronger effect = lower value",0.907 (active) and 0.891 (inactive)
same,normalized growth,"locus YHR079C, strain IRE1 (second series), stronger effect = lower value",0.887 (active)
same,normalized growth,"locus YHR079C, strain IRE1, stronger effect = lower value",0.883 (inactive)
same,normalized growth,"locus YHR094C, strain hxt1, stronger effect = lower value",0.872 (active)
same,normalized growth,"locus YHR129C, strain ARP1, stronger effect = lower value",0.911 (active)
same,normalized growth,"locus YHR142W, strain chs7, stronger effect = lower value",0.887 (inactive)
same,normalized growth,"locus YHR200W, strain rpn10, stronger effect = lower value",0.872 (active)
same,normalized growth,"locus YIL066C, strain RNR3, stronger effect = lower value",0.915 (inactive)
same,normalized growth,"locus YIL073C, strain SPO22, stronger effect = lower value",0.905 (inactive)
same,normalized growth,"locus YIL125W, strain kgd1, stronger effect = lower value",0.985 (inactive)
same,normalized growth,"locus YIR030C, strain dcg1, stronger effect = lower value",0.863 (active)
same,normalized growth,"locus YJL092W, strain hpr5, stronger effect = lower value",0.908 (active)
same,normalized growth,"locus YJL095W, strain BCK1 (second series), stronger effect = lower value",0.918 (active)
same,normalized growth,"locus YJL095W, strain BCK1, stronger effect = lower value",0.8 (inactive) and 0.923 (inactive)
same,normalized growth,"locus YJL115W, strain asf1, stronger effect = lower value",0.908 (inactive)
same,normalized growth,"locus YJL129C, strain trk1, stronger effect = lower value",0.697 (active)
same,normalized growth,"locus YJL134W, strain LCB3, stronger effect = lower value",0.894 (active)
same,normalized growth,"locus YJL154C, strain vps35, stronger effect = lower value",0.904 (active)
same,normalized growth,"locus YJL164C, strain tpk1, stronger effect = lower value",0.948 (inactive)
same,normalized growth,"locus YJL166W, strain qcr8, stronger effect = lower value",0.929 (inactive)
same,normalized growth,"locus YJL168C, strain set2, stronger effect = lower value",0.868 (active)
same,normalized growth,"locus YJL187C, strain SWE1 (second series), stronger effect = lower value",0.932 (inactive)
same,normalized growth,"locus YJL187C, strain SWE1, stronger effect = lower value",0.922 (active)
same,normalized growth,"locus YJR043C, strain POL32, stronger effect = lower value",0.942 (inactive)
same,normalized growth,"locus YJR066W, strain TOR1, stronger effect = lower value",0.81 (active)
